Measured values from PubChem BioAssay AID493067 (National Center for Advancing Translational Sciences (NCATS), 2011).
Records with an inconclusive call do not appear. Calls of active or inactive are those of the source. Calls come from the whole dose curve; as a rule, active = well fitted activation curve with a large enough effect; inconclusive = small, poorly fitted or top-dose-only effect; inactive = flat fitted curve, though single readings scatter.

Experiment: Confirmation Concentration-Response Assay for qHTS Assay for Epigenetic Modulators
Conditions: murine C127i LDR cells, GFP reporter derepression, 30 h; series mostly up to 46.1 µM
Source text: NIH Molecular Libraries Screening Centers Network [MLSCN] NIH Chemical Genomics Center [NCGC] MLSCN Grant: 1 X01 MH079860-01 Assay Provider: Elisabeth D. Martinez, University of Texas SW Medical Center NCGC Assay Overview: This assay, used for the primary screen, was employed here to confirm actives identified from the Locus Derepression (LDR) assay (PubChem AID 1865). The LDR assay detects the derepression of a GFP reporter that is stably integrated in a region of the genome of murine c127i mammary cells that is presumably silenced. Compounds that derepress or induce this reporter locus are identified by enumerating GFP positive cells using an Acumen Explorer Ex3 (TTP Labtech) laser-scanning microplate cytometer.
NCGC Assay Protocol Summary: Three hundred LDR cells in 5 uL per well were dispensed into black, clear-bottom 1536-well plates. Twenty-three nL compound was transferred to the assay plate and cells were incubated 30 hours at 37 C. Medium was removed, cells were washed two times with PBS, and GFP-positive cells were enumerated as fluorescent objects between the sizes of 20 to 120 um width and depth using an Acumen Explorer Ex3 (TTP Labtech) laser-scanning microplate cytometer. For further details, see Johnson, RL, Huang, W, Jadhav, A, Austin, CP, Inglese, J, Martinez, ED (2008). A quantitative high-throughput screen identifies potential epigenetic modulators of gene expression. Anal Biochem 375: 237-48.

SMILES	Potency
CCc1ccc(NC(=O)C2CCC(CNS(=O)(=O)c3ccc4c(c3)CC(C)N4C(C)=O)CC2)cc1 (stereo not drawn)	inactive
COc1cccc(/C=N/Nc2nc(Nc3ccccc3)nc(-n3nc(C)cc3C)n2)c1O	3.98 µM (active)
Oc1ccc(Br)cc1C=Nc1ccc2c3c(cccc13)CC2	inactive
N#CC1=C(N)n2c(s/c(=C\c3cccs3)c2=O)=C(C#N)C1c1cccs1 (stereo not drawn)	15.8 µM (active)
CN(c1ccccc1)S(=O)(=O)c1nnc(NC(=O)c2ccccc2)s1	inactive
CCOc1ccc(NC(=O)c2nc(S(=O)(=O)Cc3ccccc3F)ncc2Cl)cc1	inactive
O=C(O)CCCCCN1C(=O)/C(=C\c2ccc(-c3ccc(Cl)cc3)o2)SC1=S	7.94 µM (active)
CCOC(=O)c1cc2c(=O)n3ccccc3nc2n(Cc2ccco2)c1=NC(=O)c1ccc(Br)cc1	15.8 µM (active)
Cc1cccn2c(=O)c(/C=C3\SC(=S)N(CC(C)C)C3=O)c(NCCCOC(C)C)nc12	3.55 µM (active)
O=C(CSc1cccc[n+]1[O-])c1ccccc1Br	25.1 µM (active)
N#Cc1sc2nc(-c3ccccc3)cc(C(F)(F)F)c2c1N	15.8 µM (active)
Cc1nc(CSc2nsc(/C=C/N(C)C)c2C#N)cs1	inactive
CCc1nnc(NC(=O)c2cccc(C(=O)Nc3nnc(CC)s3)n2)s1	7.94 µM (active)
CCN(CC)c1ccc2c(c1)oc(=O)c1c(Cl)cc(=O)oc12	3.98 µM (active)
CC(=O)[C@H](CC(C)C)NC(=O)[C@@H](CC(C)C)NC(=O)[C@H](CC(C)C)NC(=O)OCc1ccccc1	3.98 µM (active)
S=C(Nc1ccccc1)c1ccccn1	15.8 µM (active)
COc1ccc2c(C)nc(Nc3nc(-c4ccccc4)cc(=O)[nH]3)nc2c1	4.47 µM (active)
CCOn1c(=O)c[n+]([O-])c2ccccc21	inactive
Cc1ccc(/C=[N+](\[O-])c2ccc(N(C)C)cc2)c2nsnc12	inactive
COCCNC(=S)N/N=C(\C)c1ccccc1O	6.31 µM (active)
CC1=C/C(=N\NC(=S)Nc2cccnc2)CC(C)(C)C1	3.16 µM (active)
Cc1cc(N2CCN(c3ccc([N+](=O)[O-])c4cccnc34)CC2)c2ccccc2n1	12.6 µM (active)
CN(C)S(=O)(=O)c1ccc2c(c1)/C(=C/c1cc3c([nH]1)CCCC3)C(=O)N2	14.1 µM (active)
